Values joined by “and” are separate entries in the source; they are usually repeats but may differ in a detail not shown here. Equal values may be shown once. Records with an inconclusive call do not appear. Where a call stands in place of a potency, no number is given. Unmarked numbers belong to inactive results. Active and inactive are the calls of the source. Unless noted, calls follow the shape of the dose curve; as a rule, active = well fitted curve in the direction sought with a large enough effect in the repeat runs; inconclusive = weak or mixed curves; inactive = no such curve, though single readings can be large; an effect the other way counts as inactive or inconclusive.
Legend:
[1] = molecular target: Aryl hydrocarbon receptor (Homo sapiens) (UniProt P35869); assay: qHTS assay to identify small molecule that activate the aryl hydrocarbon receptor (AhR) signaling pathway (AID 743085); also: nearly all actives have a fitted effect of over 15% in size; also: potency is read from the fitted curve at half-maximal effect;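 as to activation: HG2L7.5c1 human HepG2 liver cells with stably integrated DRE-driven firefly reporter; series mostly up to about 70 µM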
How it was run: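 Compounds were tested in HepG2 hepatocellular carcinoma cells harbouring a stably integrated luciferase gene under control of 20 DREs. Increased reporter signal after 24 h treatment at 37C was taken as AhR activation.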

[2] = qHTS assay to identify small molecule that activate the aryl hydrocarbon receptor (AhR) signaling pathway - cell viability counter screen (AID 743086);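 also: HepG2 liver cells carrying the AhR DRE luciferase reporter; series mostly up to about 70 µM; nearly all actives have a fitted effect of over 45% in size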
How it was run: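 HepG2-AhR-luc (HG2L7.5c1) cells, 4000/well, were preincubated 5 h at 37C, exposed to compound in qHTS format for 24 hr at 37C, then given CellTiter-Fluor for 30 min; viability was read as fluorescence in the reporter wells.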

[3] = molecular target: Peroxisome proliferator-activated receptor gamma (Homo sapiens) (UniProt P37231); assay: qHTS assay to identify small molecule agonists of the peroxisome proliferator-activated receptor gamma (PPARg) signaling pathway (AID 743094; active = well fitted activation curve with a large enough effect in the signal ratio in the repeat runs, not every such curve was filed as active; the % refers to the signal ratio)
How it was run: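 Cell-based bla reporter, HEK293H background, PPARg-driven UAS. Pre-incubation 5 h, 37C, 5% CO2. Compound 17 h, 37C. Substrate 1 h RT; fluorescence.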

[4] = molecular target: Peroxisome proliferator-activated receptor gamma (Homo sapiens) (UniProt P37231); assay: qHTS assay to identify small molecule antagonists of the peroxisome proliferator-activated receptor gamma (PPARg) signaling pathway (AID 743191; calls by dose curve; also: series mostly up to about 63 µM; nearly all actives have a fitted effect of over 30% in size)
How it was run: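 GeneBLAzer PPARg UAS-bla HEK293H cells carrying a UAS-driven beta-lactamase reporter were plated at 3000 cells/well, preincubated 5 h at 37C, then given compound for 17 h at 37C; LiveBLAzer B/G FRET substrate was read after 1 h at room temperature.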

[5] = qHTS assay to identify small molecule antagonists of the peroxisome proliferator-activated receptor gamma (PPARg) signaling pathway - cell viability counter screen (AID 743194); also: nearly all actives have a fitted effect of over 55% in size; also: potency is read from the fitted curve at half-maximal effect
How it was run: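 PPARg-UAS-bla HEK293H cells were plated, rested 5 h at 37 C, then treated with compounds plus rosiglitazone (50 nM final) for 17 h at 37 C; viability was then read by CellTiter-Glo luminescence after 30 min at room temperature.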

[6] = qHTS assay for small molecule agonists of the antioxidant response element (ARE) signaling pathway (AID 743202; active = well fitted activation curve with a large enough effect in the signal ratio in the repeat runs, not every such curve was filed as active; the % refers to the signal ratio)
How it was run: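 Following a 16 h, 37 C exposure of reporter HepG2 cells (ARE-driven beta-lactamase, 2,000 cells/well) to compounds, FRET substrate was applied for 2 h at room temperature and fluorescence intensity recorded.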

[7] = qHTS assay for small molecule agonists of the antioxidant response element (ARE) signaling pathway - cell viability counter screen (AID 743203; calls by dose curve; also: nearly all actives have a fitted effect of over 55% in size; also: potency is read from the fitted curve at half-maximal effect)
How it was run: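 Measured in the same wells as the beta-lactamase ARE reporter, this read-out is CellTiter-Glo luminescence from HepG2 ARE-bla cells given compounds for 16 hrs.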

[8] = qHTS assay for small molecule activators of the heat shock response signaling pathway - cell viability counter screen (AID 743209); also: nearly all actives have a fitted effect of over 50% in size; also: potency is read from the fitted curve at half-maximal effect
How it was run: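 Same-well multiplex: after 2.5 h room-temperature incubation with LiveBLAzer B/G substrate and fluorescence reading, CellTiter-Glo reagent was added to HSE-bla HeLa cells that had received compound for 5 h at 37 C; luminescence read after 30 min.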

[9] = qHTS assay for small molecule activators of the heat shock response signaling pathway (AID 743210; active = well fitted activation curve with a large enough effect in the signal ratio in the repeat runs, with a control signal flat, not every such curve was filed as active; the % refers to the signal ratio; also: series mostly up to about 63 µM)
How it was run: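 Heat shock element–beta-lactamase HeLa reporter cells; qHTS with compounds for 5 h at 37 C; detection by FRET substrate fluorescence after 2.5 h at RT.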

[10] = qHTS assay to identify small molecule agonists of the peroxisome proliferator-activated receptor delta (PPARd) signaling pathway - cell viability counter screen (AID 743211); also: nearly all actives have a fitted effect of over 55% in size; also: potency is read from the fitted curve at half-maximal effect
How it was run: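 Counter screen for cytotoxicity run in parallel with the PPARd reporter screen. Beta-lactamase reporter HEK293H cells exposed to compounds 17 h; ATP-based CellTiter-Glo luminescence quantified viability.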

[11] = molecular target: Peroxisome proliferator-activated receptor delta (Homo sapiens) (UniProt Q03181); assay: qHTS assay to identify small molecule agonists of the peroxisome proliferator-activated receptor delta (PPARd) signaling pathway (AID 743212; calls by dose curve)
How it was run: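 Beta-lactamase reporter read by fluorescence (LiveBLAzer B/G FRET, 2 h, room temperature). Test agents, in DMSO, incubated at 37 C with PPARd-bla HEK293H cells.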

[12] = molecular target: Peroxisome proliferator-activated receptor delta (Homo sapiens) (UniProt Q03181); assay: qHTS assay to identify small molecule antagonists of the peroxisome proliferator-activated receptor delta (PPARd) signaling pathway (AID 743215; active = well fitted inhibition curve with a large enough effect in the signal ratio in the repeat runs, not every such curve was filed as active; the % refers to the signal ratio;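 also: cells stimulated with agonist L165041 at 300 nM final during compound exposure; series mostly up to about 62 µM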)
How it was run: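 Fluorescence from cleaved LiveBLAzer B/G FRET substrate (2 h, room temperature) reports PPARd-driven beta-lactamase in HEK293H UAS-bla cells. Cells had been treated 17 h at 37 C with compound plus 300 nM final L165041.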

[13] = molecular target: Bile acid receptor (Homo sapiens) (UniProt Q96RI1); assay: qHTS assay to identify small molecule antagonists of the farnesoid-X-receptor (FXR) signaling pathway (AID 743217; active = well fitted inhibition curve with a large enough effect in the signal ratio in the repeat runs, not every such curve was filed as active; the % refers to the signal ratio)
How it was run: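 FRET fluorescence after 2 h room-temperature LiveBLAzer loading gives the readout. Prior step: FXR-bla HEK 293T cells, seeded and incubated 5 h, received test compounds plus 50 uM final CDCA for 16 h at 37 °C.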

[14] = qHTS assay to identify small molecule agonists of the farnesoid-X-receptor (FXR) signaling pathway - cell viability counter screen (AID 743218); also: nearly all actives have a fitted effect of over 45% in size; also: potency is read from the fitted curve at half-maximal effect
How it was run: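 Readout: CellTiter-Glo luminescence, 30 min RT, multiplexed after the FXR-bla FRET reading. HEK 293T FXR-UAS-bla cells received compound 5 h post-plating and were incubated 16 h at 37 C.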

[15] = molecular target: Bile acid receptor (Homo sapiens) (UniProt Q96RI1); assay: qHTS assay to identify small molecule agonists of the farnesoid-X-receptor (FXR) signaling pathway (AID 743220; active = well fitted activation curve with a large enough effect in the signal ratio in the repeat runs, not every such curve was filed as active; the % refers to the signal ratio)
How it was run: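 FXR-UAS-bla HEK 293T cells carrying a UAS-driven beta-lactamase reporter were plated for 5 h at 37C/5% CO2, then exposed to DMSO-dissolved Tox21 10K compounds for 16 h at 37C. A LiveBLAzer B/G FRET substrate was loaded for 2 h at room temperature before fluorescence reading.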

[16] = qHTS assay to identify small molecule antagonists of the farnesoid-X-receptor (FXR) signaling pathway - cell viability counter screen (AID 743221; active = well fitted cell-killing curve with a large enough effect in the repeat runs, not every such curve was filed as active; also: nearly all actives have a fitted effect of over 50% in size; also: potency is read from the fitted curve at half-maximal effect)
How it was run: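 Multiplexed counter screen: viability of FXR-bla HEK 293T cells under agonist stimulation by chenodeoxycholic acid (50 uM, final) and test compound for 16 h at 37 C, measured by CellTiter-Glo luminescence in the reporter wells.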

[17] = molecular target: Vitamin D3 receptor (Homo sapiens) (UniProt P11473); assay: qHTS assay to identify small molecule agonists of the vitamin D receptor (VDR) signaling pathway (AID 743222; calls by dose curve)
How it was run: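 Following 4 h attachment at 37C, VDR-bla cells (2,000 per well) received DMSO-dissolved compounds or controls. After 16 h incubation, LiveBLAzer B/G FRET substrate was added and fluorescence read 2 h later at room temperature.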

[18] = molecular target: Vitamin D3 receptor (Homo sapiens) (UniProt P11473); assay: qHTS assay to identify small molecule antagonists of the vitamin D receptor (VDR) signaling pathway (AID 743223; active = well fitted inhibition curve with a large enough effect in the signal ratio in the repeat runs, not every such curve was filed as active; the % refers to the signal ratio)
How it was run: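 Cells carrying a VDR-driven beta-lactamase reporter (VDR-bla) were co-treated with compound and 3 nM final 1alpha,25-dihydroxyvitamin D3 for 16 h at 37C; reporter activity was measured as FRET substrate fluorescence after 2 h at room temperature.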

[19] = qHTS assay to identify small molecule agonists of the vitamin D receptor (VDR) signaling pathway - cell viability counter screen (AID 743224); also: nearly all actives have a fitted effect of over 50% in size; also: potency is read from the fitted curve at half-maximal effect
How it was run: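 In parallel with the bla FRET readout, cytotoxicity toward VDR-bla cells after 16 h compound exposure was assessed by CellTiter-Glo, with luminescence recorded after a 30 min room-temperature incubation.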

[20] = qHTS assay to identify small molecule antagonists of the peroxisome proliferator-activated receptor delta (PPARd) signaling pathway - cell viability counter screen (AID 743213); also: nearly all actives have a fitted effect of over 50% in size; also: potency is read from the fitted curve at half-maximal effect
How it was run: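 Same-well viability: cells pre-incubated 5 h, dosed with compound plus 300 nM L165041, kept 17 h at 37 C, FRET substrate 2 h RT, then CellTiter-Glo 30 min RT and luminescence.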

Sequence of Peroxisome proliferator-activated receptor delta (Homo sapiens) (Q03181 whole entry, looked up): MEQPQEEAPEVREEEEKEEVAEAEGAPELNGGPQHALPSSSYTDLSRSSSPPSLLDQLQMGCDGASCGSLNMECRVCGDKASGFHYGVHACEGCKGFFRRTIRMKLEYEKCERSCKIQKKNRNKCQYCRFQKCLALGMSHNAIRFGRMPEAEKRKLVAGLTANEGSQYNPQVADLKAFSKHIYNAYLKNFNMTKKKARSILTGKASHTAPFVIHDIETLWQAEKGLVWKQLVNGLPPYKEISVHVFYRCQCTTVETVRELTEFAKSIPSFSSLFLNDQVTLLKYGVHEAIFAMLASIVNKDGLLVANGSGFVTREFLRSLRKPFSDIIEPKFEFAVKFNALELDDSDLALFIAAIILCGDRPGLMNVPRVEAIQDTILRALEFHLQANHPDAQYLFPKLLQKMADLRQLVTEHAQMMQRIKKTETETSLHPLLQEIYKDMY
Sequence of Peroxisome proliferator-activated receptor gamma (Homo sapiens) (P37231 whole entry, looked up): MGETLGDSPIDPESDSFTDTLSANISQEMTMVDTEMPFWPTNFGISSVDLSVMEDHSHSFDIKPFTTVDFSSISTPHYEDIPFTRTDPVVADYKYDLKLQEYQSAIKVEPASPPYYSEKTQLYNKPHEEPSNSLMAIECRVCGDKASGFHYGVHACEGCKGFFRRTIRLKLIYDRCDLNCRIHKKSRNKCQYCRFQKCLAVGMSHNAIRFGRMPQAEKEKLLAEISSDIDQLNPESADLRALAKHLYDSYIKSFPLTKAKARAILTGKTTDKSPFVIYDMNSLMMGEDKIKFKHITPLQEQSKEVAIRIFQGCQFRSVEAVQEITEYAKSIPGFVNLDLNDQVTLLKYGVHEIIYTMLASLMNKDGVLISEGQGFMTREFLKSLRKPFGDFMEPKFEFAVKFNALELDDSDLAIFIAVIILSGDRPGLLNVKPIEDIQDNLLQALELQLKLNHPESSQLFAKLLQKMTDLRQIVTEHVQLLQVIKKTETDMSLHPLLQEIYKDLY
Sequence of Bile acid receptor (Homo sapiens) (Q96RI1 whole entry, looked up): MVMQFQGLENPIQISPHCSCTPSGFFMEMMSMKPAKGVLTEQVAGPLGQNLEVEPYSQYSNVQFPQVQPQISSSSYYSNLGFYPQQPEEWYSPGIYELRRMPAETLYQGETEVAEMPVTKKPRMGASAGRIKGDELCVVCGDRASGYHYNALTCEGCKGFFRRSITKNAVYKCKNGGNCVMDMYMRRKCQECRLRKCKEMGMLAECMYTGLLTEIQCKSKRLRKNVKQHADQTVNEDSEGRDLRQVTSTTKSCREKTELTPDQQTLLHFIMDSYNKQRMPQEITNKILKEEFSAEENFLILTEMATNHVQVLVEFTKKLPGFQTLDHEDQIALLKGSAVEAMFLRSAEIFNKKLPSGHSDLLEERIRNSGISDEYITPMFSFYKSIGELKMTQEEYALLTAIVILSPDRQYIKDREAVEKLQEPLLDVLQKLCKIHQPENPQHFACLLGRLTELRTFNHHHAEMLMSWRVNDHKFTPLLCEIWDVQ
Sequence of Vitamin D3 receptor (Homo sapiens) (P11473 whole entry, looked up): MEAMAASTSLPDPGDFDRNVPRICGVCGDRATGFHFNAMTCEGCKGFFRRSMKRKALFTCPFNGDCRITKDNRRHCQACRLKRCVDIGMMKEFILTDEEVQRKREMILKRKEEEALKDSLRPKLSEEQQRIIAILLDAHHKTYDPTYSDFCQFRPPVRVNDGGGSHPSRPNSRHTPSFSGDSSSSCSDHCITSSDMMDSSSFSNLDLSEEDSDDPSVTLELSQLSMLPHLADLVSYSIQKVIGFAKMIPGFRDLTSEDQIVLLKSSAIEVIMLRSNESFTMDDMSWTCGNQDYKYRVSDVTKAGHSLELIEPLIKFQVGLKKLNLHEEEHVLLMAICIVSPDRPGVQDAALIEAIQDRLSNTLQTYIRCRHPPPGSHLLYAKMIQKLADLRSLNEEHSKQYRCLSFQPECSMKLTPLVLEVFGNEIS
Sequence of Aryl hydrocarbon receptor (Homo sapiens) (P35869 whole entry, looked up): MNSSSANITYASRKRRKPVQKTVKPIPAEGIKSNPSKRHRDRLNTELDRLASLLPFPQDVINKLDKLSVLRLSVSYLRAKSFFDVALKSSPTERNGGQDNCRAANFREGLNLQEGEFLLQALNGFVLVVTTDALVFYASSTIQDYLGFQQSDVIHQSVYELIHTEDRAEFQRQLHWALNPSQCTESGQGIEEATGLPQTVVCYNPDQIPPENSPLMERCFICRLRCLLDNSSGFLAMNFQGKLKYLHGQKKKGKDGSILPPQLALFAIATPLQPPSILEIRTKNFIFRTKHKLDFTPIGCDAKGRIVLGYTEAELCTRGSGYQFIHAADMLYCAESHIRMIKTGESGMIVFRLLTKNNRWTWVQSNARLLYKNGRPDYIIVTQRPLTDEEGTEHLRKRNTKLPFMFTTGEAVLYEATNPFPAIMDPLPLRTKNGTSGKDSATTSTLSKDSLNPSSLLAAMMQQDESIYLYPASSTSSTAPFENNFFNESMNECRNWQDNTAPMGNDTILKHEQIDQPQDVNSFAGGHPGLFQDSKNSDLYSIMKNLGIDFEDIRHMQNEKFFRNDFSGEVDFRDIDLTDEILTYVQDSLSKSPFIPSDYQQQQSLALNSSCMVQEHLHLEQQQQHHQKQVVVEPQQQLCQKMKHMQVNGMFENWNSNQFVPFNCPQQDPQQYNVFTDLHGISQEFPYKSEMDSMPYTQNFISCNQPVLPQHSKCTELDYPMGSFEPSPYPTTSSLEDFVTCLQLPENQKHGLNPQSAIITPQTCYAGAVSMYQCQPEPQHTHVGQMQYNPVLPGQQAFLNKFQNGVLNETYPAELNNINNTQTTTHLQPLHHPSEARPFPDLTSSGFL

Compound | Potency [1] | Potency [2] | Potency [3] | Potency [4] | Potency [5] | Potency [6] | Potency [7] | Potency [8] | Potency [9] | Potency [10] | Potency [11] | Potency [12] | Potency [13] | Potency [14] | Potency [15] | Potency [16] | Potency [17] | Potency [18] | Potency [19] | Potency [20]
OCC(F)(F)F | inactive | inactive | inactive | inactive | inactive | inactive | inactive | inactive | inactive | inactive | inactive | inactive | inactive | inactive | inactive | inactive | inactive | inactive | inactive | 
CN1CCCCC1CCN1c2ccccc2Sc2ccc(S(C)=O)cc21 (configuration not stated) | inactive | inactive | inactive | inactive | inactive | inactive | inactive | inactive | inactive |  | inactive |  |  | inactive |  | inactive |  |  |  | 
COC(=O)c1ccccc1C | inactive | inactive | inactive | inactive |  | inactive | inactive | inactive | inactive | inactive | inactive | inactive | inactive | inactive | inactive | inactive |  |  |  | inactive
CC(=O)CC(=O)Nc1ccc(S(=O)(=O)O)cc1 | inactive | inactive | inactive | inactive | inactive | inactive | inactive | inactive | inactive | inactive | inactive | inactive |  | inactive |  | inactive | inactive | inactive | inactive | inactive
CCC(CC)C(C)CCOC(C)=O (configuration not stated) | inactive | inactive | inactive |  | inactive | inactive | inactive | inactive | inactive | inactive | inactive | inactive |  |  |  | inactive |  | inactive | inactive | inactive
CC(C)(C)c1ccc(C(O)CCCN2CCC(C(O)(c3ccccc3)c3ccccc3)CC2)cc1 (configuration not stated) | inactive | inactive | inactive |  | 13.3 µM (active) |  | 11.9 µM (active) | 21.1 µM (active) |  | 10.6 µM (active) |  |  |  | 10.6 µM (active) |  |  |  | inactive | 13.3 µM (active) | 7.5 µM (active)
CC(C)Cn1cnc2c(N)nc3ccccc3c21 | 9.44 µM (active) | inactive | inactive |  | inactive |  | inactive | inactive |  | inactive | inactive |  | inactive | inactive | inactive | inactive |  | inactive | inactive | inactive
CCO[C@@H]1O[C@H](C(COCc2ccccc2)OCc2ccccc2)[C@H](OCc2ccccc2)[C@H]1O (some centres not stated) | inactive | inactive | inactive |  | inactive |  | inactive | inactive |  |  |  |  |  | 21.1 µM (active) | inactive | 13.3 µM (active) |  |  | inactive | 
COC(=O)c1ccccc1OC | inactive | inactive | inactive |  | inactive | inactive | inactive | inactive |  | inactive | inactive | inactive | inactive | inactive | inactive | inactive |  |  | inactive | 
OC1CCC(C2CCCCC2)CC1 (configuration not stated) | inactive | inactive | inactive |  | inactive |  | inactive | inactive | inactive |  | inactive | inactive | inactive | inactive | inactive | inactive | inactive | inactive | inactive | 
CC(C)CCOC(=O)/C=C/c1ccccc1 | inactive | inactive | inactive |  | inactive |  |  | inactive | inactive | inactive | inactive | inactive | inactive | inactive | inactive | inactive |  |  | inactive | inactive
OC[C@@H](O)[C@@H](O)CO | inactive | inactive | inactive |  | inactive | inactive |  | inactive | inactive | inactive | inactive | inactive |  | inactive |  | inactive |  |  |  | inactive
Cc1ccc(C(=O)O)cc1 | inactive | inactive | inactive |  | inactive | inactive | inactive | inactive |  | inactive | inactive |  | inactive | inactive | inactive | inactive |  |  | inactive | inactive
CCCCCCCCCCOC(=O)c1ccccc1C(=O)OCCCCCCCC | inactive | inactive | inactive |  | inactive |  | inactive | inactive | inactive | inactive | inactive |  |  | inactive |  | inactive |  |  | inactive | inactive
CCCCN(CCCC)CC(O)c1cc(Cl)cc2c1-c1ccc(Cl)cc1/C2=C/c1ccc(Cl)cc1 (configuration not stated) | 26.6 µM (active) | inactive | inactive |  | inactive | inactive |  |  |  |  |  |  |  | 29.8 µM (active) |  |  |  | inactive |  | 29.8 µM (active)
C#CC1(O)CC[C@H]2[C@@H]3CCC4=CCCC[C@@H]4[C@H]3CC[C@@]21C (some centres not stated) | inactive | inactive | inactive |  |  |  | 61.1 µM (active) and 13.3 µM (active) | 11.9 µM (active) |  | 11.9 µM (active) | inactive |  |  | 23.7 µM (active) | inactive |  |  |  | 49 µM (active) and 23.7 µM (active) | 
CC1=CCC(=C(C)C)CC1 | inactive | inactive | inactive |  | inactive |  | inactive | inactive | inactive | inactive |  |  |  | inactive |  | inactive |  |  | inactive | inactive
O=C1C(c2[nH]c3ccc(S(=O)(=O)O)cc3c2O)=Nc2ccc(S(=O)(=O)O)cc21 | inactive | inactive | inactive | inactive |  |  |  | inactive | inactive | inactive | inactive | inactive |  | inactive |  | inactive |  | inactive |  | 
Cc1c(F)c(N2CCNC(C)C2)cc2c1c(=O)c(C(=O)O)cn2C1CC1 (configuration not stated) | inactive | inactive | inactive |  | inactive |  | inactive | inactive |  | inactive | inactive |  |  | inactive |  | inactive |  | inactive |  | inactive
